Experimental data from PubChem BioAssay AID1159580 (chemical genetic matrix, 2015).
Where “and” joins values, the source holds several entries; their conditions need not be identical. Equal values may be shown once. The whole screen tested about 5,500 compounds, of which about 2,000 (36%) were called active. Inconclusive results (about 18%) are left out. This is one part of the list. Unmarked numbers belong to inactive results. Rule as the data show it: active = normalized growth mostly below about 0.91 (no sharp cut-off); inconclusive = no clear call, values can overlap the other calls; inactive = mostly above about 0.92.

Assay: chemical genetic growth profiling, strain panel (AID 1159580);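 also: tested at 20 µM; growth read once vehicle control cultures reached saturation at 30 °C; 1 = growth at the plate median or of vehicle wells; lower values mean less growth of the strain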
Settings: growth OD

COc1ccc(-c2coc3cc(O)cc(O)c3c2=O)cc1
normalized growth (S. cerevisiae deletion strains, locus YAL013W, strain DEP1, active compounds read low): 0.497 (active)
normalized growth (S. cerevisiae deletion strains, locus YBR021W, strain FUR4, active compounds read low): 0.988
normalized growth (S. cerevisiae deletion strains, locus YBR229C, strain ROT2, active compounds read low): 0.77 (active)
normalized growth (S. cerevisiae deletion strains, locus YCL029C, strain bik1, active compounds read low): 0.496 (active)
normalized growth (S. cerevisiae deletion strains, locus YDL035C, strain GPR1, active compounds read low): 0.241 (active)
normalized growth (S. cerevisiae deletion strains, locus YDL074C, strain BRE1, active compounds read low): 0.261 (active)
normalized growth (S. cerevisiae deletion strains, locus YDL101C, strain DUN1, active compounds read low): 0.358 (active)
normalized growth (S. cerevisiae deletion strains, locus YDL134C, strain PPH21, active compounds read low): 0.295 (active)
normalized growth (S. cerevisiae deletion strains, locus YDL185W, strain tfp1, active compounds read low): 0.899 (active)
normalized growth (S. cerevisiae deletion strains, locus YDL192W, strain arf1, active compounds read low): 0.28 (active)
normalized growth (S. cerevisiae deletion strains, locus YDR101C, strain arx1, active compounds read low): 0.504 (active)
normalized growth (S. cerevisiae deletion strains, locus YDR150W, strain NUM1, active compounds read low): 0.323 (active)
normalized growth (S. cerevisiae deletion strains, locus YDR162C, strain NBP2, active compounds read low): 0.12 (active)
normalized growth (S. cerevisiae deletion strains, locus YDR318W, strain mcm21, active compounds read low): 0.265 (active)
normalized growth (S. cerevisiae deletion strains, locus YDR388W, active compounds read low): 0.286 (active)
normalized growth (S. cerevisiae deletion strains, locus YDR502C, strain sam2, active compounds read low): 0.287 (active)
normalized growth (S. cerevisiae deletion strains, locus YEL061C, strain CIN8, active compounds read low): 0.206 (active)
normalized growth (S. cerevisiae deletion strains, locus YER110C, active compounds read low): 0.539 (active)
normalized growth (S. cerevisiae deletion strains, locus YER155C, strain BEM2, active compounds read low): 0.199 (active)
normalized growth (S. cerevisiae deletion strains, locus YER167W, strain BCK2, active compounds read low): 0.178 (active)
normalized growth (S. cerevisiae deletion strains, locus YGL078C, strain dbp3, active compounds read low): 0.649 (active)
normalized growth (S. cerevisiae deletion strains, locus YGL086W, strain mad1, active compounds read low): 0.258 (active)
normalized growth (S. cerevisiae deletion strains, locus YGL248W, strain PDE1, active compounds read low): 0.286 (active)
normalized growth (S. cerevisiae deletion strains, locus YGR078C, strain PAC10, active compounds read low): 0.227 (active)
normalized growth (S. cerevisiae deletion strains, locus YGR135W, strain pre9, active compounds read low): 0.314 (active)
normalized growth (S. cerevisiae deletion strains, locus YGR229C, strain SMI1, active compounds read low): 0.196 (active)
normalized growth (S. cerevisiae deletion strains, locus YGR252W, strain gcn5, active compounds read low): 0.507 (active)
normalized growth (S. cerevisiae deletion strains, locus YHR030C, strain SLT2, active compounds read low): 0.248 (active) and 0.299 (active)
normalized growth (S. cerevisiae deletion strains, locus YHR079C, strain IRE1 (second series), active compounds read low): 0.526 (active)
normalized growth (S. cerevisiae deletion strains, locus YHR079C, strain IRE1, active compounds read low): 0.293 (active)
normalized growth (S. cerevisiae deletion strains, locus YHR094C, strain hxt1, active compounds read low): 0.627 (active)
normalized growth (S. cerevisiae deletion strains, locus YHR129C, strain ARP1, active compounds read low): 0.363 (active)
normalized growth (S. cerevisiae deletion strains, locus YHR200W, strain rpn10, active compounds read low): 0.513 (active)
normalized growth (S. cerevisiae deletion strains, locus YIL066C, strain RNR3, active compounds read low): 0.361 (active)
normalized growth (S. cerevisiae deletion strains, locus YIL073C, strain SPO22, active compounds read low): 0.532 (active)
normalized growth (S. cerevisiae deletion strains, locus YIL125W, strain kgd1, active compounds read low): 0.697 (active)
normalized growth (S. cerevisiae deletion strains, locus YIR030C, strain dcg1, active compounds read low): 0.465 (active)
normalized growth (S. cerevisiae deletion strains, locus YJL095W, strain BCK1, active compounds read low): 0.172 (active) and 0.287 (active)
normalized growth (S. cerevisiae deletion strains, locus YJL134W, strain LCB3, active compounds read low): 0.7 (active)
normalized growth (S. cerevisiae deletion strains, locus YJL168C, strain set2, active compounds read low): 0.888 (active)
normalized growth (S. cerevisiae deletion strains, locus YJL187C, strain SWE1 (second series), active compounds read low): 0.353 (active)
normalized growth (S. cerevisiae deletion strains, locus YJR043C, strain POL32, active compounds read low): 0.374 (active)
normalized growth (S. cerevisiae deletion strains, locus YJR066W, strain TOR1, active compounds read low): 0.16 (active)
normalized growth (S. cerevisiae deletion strains, locus YJR075W, strain HOC1, active compounds read low): 0.179 (active)
normalized growth (S. cerevisiae deletion strains, locus YKL009W, strain mrt4, active compounds read low): 0.484 (active)
normalized growth (S. cerevisiae deletion strains, locus YKL068W, active compounds read low): 0.964
normalized growth (S. cerevisiae deletion strains, locus YKL085W, strain MDH1 (second series), active compounds read low): 0.604 (active)
normalized growth (S. cerevisiae deletion strains, locus YKL085W, strain MDH1, active compounds read low): 0.604 (active)
normalized growth (S. cerevisiae deletion strains, locus YKL190W, strain CNB1, active compounds read low): 0.223 (active)
normalized growth (S. cerevisiae deletion strains, locus YKR001C, strain vps1, active compounds read low): 0.189 (active)
normalized growth (S. cerevisiae deletion strains, locus YLR039C, strain RIC1, active compounds read low): 0.241 (active)
normalized growth (S. cerevisiae deletion strains, locus YLR058C, strain SHM2, active compounds read low): 0.365 (active)
normalized growth (S. cerevisiae deletion strains, locus YLR102C, strain apc9, active compounds read low): 0.625 (active)
normalized growth (S. cerevisiae deletion strains, locus YLR113W, strain HOG1, active compounds read low): 0.332 (active)
normalized growth (S. cerevisiae deletion strains, locus YLR262C, strain YPT6, active compounds read low): 0.181 (active)
normalized growth (S. cerevisiae deletion strains, locus YLR268W, strain sec22, active compounds read low): 0.211 (active)
normalized growth (S. cerevisiae deletion strains, locus YLR330W, strain CHS5, active compounds read low): 0.356 (active)
normalized growth (S. cerevisiae deletion strains, locus YLR342W, strain FKS1 (second series), active compounds read low): 0.289 (active)
normalized growth (S. cerevisiae deletion strains, locus YLR371W, strain rom2, active compounds read low): 0.493 (active)
normalized growth (S. cerevisiae deletion strains, locus YLR418C, strain cdc73, active compounds read low): 0.192 (active)
normalized growth (S. cerevisiae deletion strains, locus YML016C, strain PPZ1, active compounds read low): 0.444 (active)
normalized growth (S. cerevisiae deletion strains, locus YML032C, strain rad52, active compounds read low): 0.449 (active)
normalized growth (S. cerevisiae deletion strains, locus YML124C, strain tub3, active compounds read low): 0.449 (active)
normalized growth (S. cerevisiae deletion strains, locus YMR078C, strain ctf18, active compounds read low): 0.407 (active)
normalized growth (S. cerevisiae deletion strains, locus YMR223W, strain ubp8, active compounds read low): 0.297 (active)
normalized growth (S. cerevisiae deletion strains, locus YMR263W, strain SAP30, active compounds read low): 0.424 (active)
normalized growth (S. cerevisiae deletion strains, locus YMR307W, strain GAS1, active compounds read low): 0.148 (active)
normalized growth (S. cerevisiae deletion strains, locus YNL067W, strain RPL9B, active compounds read low): 0.234 (active)
normalized growth (S. cerevisiae deletion strains, locus YNL128W, strain TEP1, active compounds read low): 0.272 (active)
normalized growth (S. cerevisiae deletion strains, locus YNL153C, strain GIM3, active compounds read low): 0.439 (active)
normalized growth (S. cerevisiae deletion strains, locus YNL183C, strain NPR1, active compounds read low): 0.228 (active)
normalized growth (S. cerevisiae deletion strains, locus YNL233W, strain BNI4, active compounds read low): 0.242 (active)
normalized growth (S. cerevisiae deletion strains, locus YNL250W, strain rad50, active compounds read low): 0.789 (active)
normalized growth (S. cerevisiae deletion strains, locus YNL271C, strain bni1, active compounds read low): 0.623 (active)
normalized growth (S. cerevisiae deletion strains, locus YNL298W, strain CLA4, active compounds read low): 0.459 (active)
normalized growth (S. cerevisiae deletion strains, locus YNL307C, strain MCK1, active compounds read low): 0.114 (active)
normalized growth (S. cerevisiae deletion strains, locus YNL322C, strain KRE1, active compounds read low): 0.337 (active)
normalized growth (S. cerevisiae deletion strains, locus YNR052C, strain pop2, active compounds read low): 0.656 (active)
normalized growth (S. cerevisiae deletion strains, locus YOL006C, strain TOP1, active compounds read low): 0.29 (active)
normalized growth (S. cerevisiae deletion strains, locus YOL012C, strain htz1): 0.231
normalized growth (S. cerevisiae deletion strains, locus YOL147C, strain pex11, active compounds read low): 0.362 (active)
normalized growth (S. cerevisiae deletion strains, locus YOR061W, strain CKA2, active compounds read low): 0.432 (active)
normalized growth (S. cerevisiae deletion strains, locus YOR069W, strain VPS5, active compounds read low): 0.501 (active)
normalized growth (S. cerevisiae deletion strains, locus YOR136W, strain idh2, active compounds read low): 0.304 (active)
normalized growth (S. cerevisiae deletion strains, locus YOR144C, strain elg1, active compounds read low): 0.652 (active)
normalized growth (S. cerevisiae deletion strains, locus YOR184W, strain ser1, active compounds read low): 0.111 (active)
normalized growth (S. cerevisiae deletion strains, locus YOR231W, strain MKK1, active compounds read low): 0.288 (active)
normalized growth (S. cerevisiae deletion strains, locus YOR316C, strain cot1, active compounds read low): 0.636 (active)
normalized growth (S. cerevisiae deletion strains, locus YPL055C, strain LGE1, active compounds read low): 0.176 (active)
normalized growth (S. cerevisiae deletion strains, locus YPL241C, strain CIN2, active compounds read low): 0.289 (active)
normalized growth (S. cerevisiae deletion strains, locus YPL256C, strain CLN2, active compounds read low): 0.345 (active)
normalized growth (S. cerevisiae deletion strains, locus YPR119W, strain clb2, active compounds read low): 0.308 (active)
normalized growth (S. cerevisiae deletion strains, locus YPR141C, strain kar3, active compounds read low): 0.935
normalized growth (S. cerevisiae deletion strains, locus YPR163C, strain tif3, active compounds read low): 0.207 (active)
normalized growth (S. cerevisiae deletion strains, locus YPR167C, strain met16, active compounds read low): 0.44 (active)
normalized growth (S. cerevisiae deletion strains, strain wtn01, active compounds read low): 0.226 (active)
normalized growth (S. cerevisiae strains, strain wild type, active compounds read low): 0.244 (active)
